Measurements as given in PubChem BioAssay AID602248 (The Scripps Research Institute Molecular Screening Center, 2012).
Screen size: about 360,000 compounds; about 1,700 (0.47%) were called active. What follows is part of a selection rich in actives, with near analogues and random picks from the rest. Unmarked numbers belong to inactive results. Rule as the data show it: active = activation above about 15%; inactive = the rest.

assay: counter-screen for M1 agonists: effect in parental CHO-K1 cells (AID 602248); details: Fluo-8 calcium fluorescence, at 3 µM, stronger effect = higher value, scaled to maximal ATP response, vehicle zero;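 also: untransfected CHO-K1 host cells lacking M1 receptor as counterscreen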

SMILES | activation
CCn1c(SCC(=O)Nc2ccccc2F)nc2c(c1=O)SC(C)C2 (configuration not stated) | 3.19%
N#C/C(=C\c1ccc(N2CCOCC2)o1)C(=O)N1CCOCC1 | 4.52%
Nc1c(C(=O)c2cccs2)sc2nsc(SCCN3CCCCC3)c12 | 69.8% (active)
N#C/C(=C/c1ccc(N2CCCCC2)o1)C(=O)NCCc1c[nH]c2ccccc12 | 24.1% (active)
Oc1ccc2ccc3cccc[n+]3c2c1 | 25.3% (active)
COc1cccc(CNC(=O)CN(C)S(=O)(=O)c2ccc3c(c2)c(=O)n(C)c(=O)n3C)c1 | 1.02%
CCCOc1ccc(N2CC(C(=O)Nc3ccccn3)CC2=O)cc1 (configuration not stated) | -0.06%
CCOC(=O)c1ccc(N=C2SC(C(=O)NC)CC(=O)N2CCc2ccccc2)cc1 (configuration not stated) | 0.37%
O=C(O)c1cc(Cl)c(Cl)cc1C(=O)Nc1cccc2ncccc12 | 20.9% (active)
CC(=O)NC(=S)NNC(=O)c1ccc(Br)cc1 | -0.94%
CCOC(=O)C1(Cc2cccc(OC)c2)CCN(C(C)CC(C)(C)O)CC1 (configuration not stated) | 13.4%
Cc1ccc(C)c(CN2CCC(CNC(=O)Nc3ccc(C)c(F)c3)CC2)c1 | 2.18%
CCN(CC)c1ccc2oc(=O)c(C)nc2c1 | 28.8% (active)
O=C(CC(NC(=O)c1ccccc1)c1ccccc1)Nc1ccc(F)c(F)c1 (configuration not stated) | 8.06%
O=C(NCc1ccc2c(c1)OCO2)C(=O)NCC1OCCN1S(=O)(=O)c1ccc(F)cc1 (configuration not stated) | 1.05%
Cc1onc(-c2ccccc2)c1C(=O)N1CCN(S(=O)(=O)c2ccccc2C(F)(F)F)CC1 | 0.62%
O=C(Nc1ccc2ccccc2c1)Nc1ccc2snnc2c1 | 14%
CCOc1ccc(OCC)c(NC(=O)C2CCN(S(=O)(=O)c3c(C)noc3C)CC2)c1 | -0.25%
OC(CNCCc1ccc(Cl)cc1Cl)COc1ccccc1 (configuration not stated) | 16.2% (active)
CC(=O)c1ccc(NC(=O)CSC(=S)N2CCCC2)cc1 | 1.41%
O=C(Nc1ccc2ccccc2c1)/C(=C\c1ccc2c(c1)OCO2)NC(=O)c1ccco1 | 1.3%
CN1CCN(CCNC(=O)Nc2ccc([N+](=O)[O-])cc2)CC1 | 0.55%
Cc1ccc(NC(=O)COC(=O)CCc2nc3ccccc3n2-c2ccccc2)c(C)c1 | -0.22%

SMILES | activation
COc1ccc(N(CCC#N)S(=O)(=O)c2ccc(Cl)cc2)cc1 | 1.81%
CC(Oc1ccc2ccccc2c1)C(=O)NNC(=S)NC(=O)c1ccco1 (configuration not stated) | 33.6% (active)
CC(C)(O)C#Cc1ccc(CNC[C@H]2O[C@@H](n3cnc4c(=O)[nH]c(N)nc43)[C@H](O)[C@@H]2O)s1 | 0.21%
CC(C)(c1ccccc1)c1ccc(OCCN)cc1 | 16.5% (active)
O=C(NC1CC1)C1=C[C@H](c2c[nH]c3ccccc23)C[C@H](OCc2ccc(CO)cc2)O1 | -0.26%
CCOc1ccc(CC(=O)NC2CCN(Cc3ccccc3)CC2)cc1 | 0.21%
O=C(CC(=O)N/N=C\c1cccc(Cl)c1Cl)NCc1ccccc1 | 6.61%
CN(C)c1ccc(C(CNC(=O)c2ccc(F)cc2)c2c[nH]c3ccccc23)cc1 (configuration not stated) | 0.33%
Cc1ccc(S(=O)(=O)NC(C)C(=O)Nc2ccccc2C(=O)N2CCCC2)cc1 (configuration not stated) | -0.4%
CC(O)CNCCOc1cccc(Oc2ccccc2)c1 (configuration not stated) | 1.52%
N#Cc1c(-c2ccc(F)cc2)cc(C2CC2)nc1SCC(=O)c1cccs1 | 0.07%
COc1ccc(OCC(O)CNC(=O)Nc2ccc(Cl)cc2)cc1 (configuration not stated) | 1.9%
COc1cccc(CNc2nc(NCc3cccs3)nc3ccsc23)c1 | 24.7% (active)
CN(c1ccc(OCC(=O)NC2=NCCS2)cc1)S(=O)(=O)c1ccc(F)cc1 | 6.36%
CCOC(=O)C1CCN(CCC(=O)Nc2cccc(C)c2)CC1 | 6.98%
CCOC(=O)c1c(C)oc(C)c(C(=O)OCC)c1=O | 0.16%
COc1ccc(Br)cc1CN(C)CC(=O)Nc1cc(Cl)cc(Cl)c1 | 18.5% (active)
O=C1Nc2ccccc2NC(c2ccc3c(c2)OCO3)=C1N(Cc1ccc(F)cc1)C(=O)c1ccco1 | 1.41%
CC(C)NC(=O)c1ccc(Sc2ccccc2)c([N+](=O)[O-])c1 | -0.3%
CC(=O)c1cccc(NC(=O)[C@@H](NC(N)=O)C(C)C)c1 | -0.09%
O=C(c1ccc(=O)[nH]c1)N(Cc1ccco1)C1(C(=O)NC2CCCCC2)CCCCC1 | 0.04%
CC1CCC(NC(=O)CN(C)S(=O)(=O)c2ccc3c(c2)c(=O)n(C)c(=O)n3C)CC1 (configuration not stated) | 15.6% (active)
COCCNc1ncnc2c1nc1n2CCCC1 | 0.47%

SMILES | activation
Cc1ccc(C(=O)OCC(=O)N2CCCCCC2)cc1S(=O)(=O)N1CCOCC1 | 0.59%
CC(=O)Nc1c(-c2ccc(C)cc2)nc2ccc(Cl)cn12 | -0.07%
CN(NC(=O)C1CC(=O)N(c2ccccc2)C1)C1=NS(=O)(=O)c2ccccc21 (configuration not stated) | -0.27%
CN(C)c1ccc(CSc2ccccc2)cc1 | -0.35%
Cc1ccc(S(=O)(=O)Nc2nc(CN3CCOCC3)nc3sc(C)c(C)c23)cc1 | 0.12%
CCC(C(=O)Nc1ncccn1)(C(F)(F)F)C(F)(F)F | 0.01%
OCC1(Cc2ccccc2C(F)(F)F)CCN(Cc2ccncc2)CC1 | 1.74%
CCCCCCCCCCCCN1C(=O)CSC1c1cccnc1 (configuration not stated) | 1.63%
COc1cc(OC)c(-n2cc(-c3ccc(Cl)cc3)[nH]c2=O)cc1Cl | 25.2% (active)
CC(=O)c1ccc(NC(=S)NC(=O)CC(C)C)cc1 | 16.1% (active)
C=CCn1c(SCC(N)=O)nnc1-c1cc2c(s1)CCC(CC)C2 (configuration not stated) | 0.17%
CC(=O)c1c(C)[nH]c(C(=O)COC(=O)c2cccc(S(=O)(=O)N(C)c3ccccc3)c2)c1C | 17.5% (active)
COc1ccc(Nc2ncnc3sc(-c4ccccc4)cc23)c(OC)c1 | 17.4% (active)
CCc1ccccc1NC(=O)CN(C)S(=O)(=O)c1ccc2c(c1)c(=O)n(C)c(=O)n2C | 1.14%
CCn1nnnc1SCC(=O)Nc1ccc(N(C)C)cc1 | 0.31%
COc1cccc(N2CCN(C(=O)C3CCCN(S(=O)(=O)c4cnc[nH]4)C3)CC2)c1 (configuration not stated) | 0.46%
COc1cc(NC(=O)c2ccc(CNc3c(N4CCCC4)c(=O)c3=O)cc2)cc(OC)c1OC | 0.42%
COc1ccc(NC2CCCN(C(=O)c3ccncc3)C2)cc1 (configuration not stated) | 0.4%
CC(=O)Oc1ccc(Cn2c(C)c(C(=O)NCc3ccc(C#N)cc3)sc2=O)cc1 | 31.7% (active)
COc1cc(NC(=O)COC(=O)CSc2ccc3ccccc3c2)c(C)cc1[N+](=O)[O-] | 5.21%
O=S1(=O)CCOC[C@H](CC2CCCCC2)N1Cc1ccc(F)cc1 | -0.24%
Cc1ccc(C)c(S(=O)(=O)N2CCN(CC(=O)Nc3ccc([N+](=O)[O-])cc3)CC2)c1 | 6.2%
Cc1cc(C(=O)NNC(=S)Nc2ccccc2C)cs1 | 7.73%

SMILES | activation
Cc1ccccc1Nc1nc(N)nc(CSc2ccccc2)n1 | 0.45%
O=C(Oc1ccc2c(c1)CCC2)N1CCOCC1 | 1.59%
OCC[C@H]1C[C@H](O)[C@@H](O)[C@]2(Cc3ccccc3CO2)O1 | 0.07%
Cn1c(SCC(=O)N2CCOCC2)nnc1-c1ccc2ncccc2c1 | 0.63%
Cn1c(Nc2ccc(F)cc2)nc2cc(-c3ccsc3)sc2c1=O | 1.38%
CSc1sc(C)cc1C1C(C#N)=C(N)N(c2cccnc2)C2=C1C(=O)CCC2 (configuration not stated) | 0.25%
CCc1ccccc1NC(=O)Cc1cn(C)c2ccccc12 | 8.41%
COc1ccc(-n2c(Cc3cccn3C)nnc2SCC(=O)Nc2cc(C)cc(C)c2)cc1 | -0.02%
COCc1c(N)c(C)nc(Cl)c1C#N | 16.9% (active)
Cc1ccc(C(=O)N2CCC(n3nccc3NC(=O)Nc3cccc(F)c3)CC2)cn1 | 1.73%
O=C(COC(=O)c1ccc(F)cc1)NCC1COc2ccccc2O1 (configuration not stated) | 1.54%
COc1cc(NC(=O)NCC2CCN(Cc3ccc(C)cc3)CC2)cc(OC)c1OC | 1.36%
CC(=O)c1c(C)[nH]c(C(=O)OCC(=O)Nc2c(C)n(C)n(-c3ccccc3)c2=O)c1C | 0.66%
CCOC(=O)N1C(=O)C[C@](Sc2ccc(C)cc2)(C(=O)OC)[C@H]1c1ccccc1 | 1.19%
Cc1ccc(NC(=O)CC2S/C(=N/N=C3\CCCc4ccccc43)NC2=O)cc1 (configuration not stated) | 12.4%
CCOC(=O)C1CCN(Cc2nnc(-c3cccc(Br)c3)o2)CC1 | 16.3% (active)
CCOc1ccccc1NC(=S)NC(=O)CCc1ccccc1 | -0.34%
CCC(C)c1ccccc1N1CC(C(=O)N2CCN(S(=O)(=O)c3ccc(F)cc3)CC2)CC1=O (configuration not stated) | 1.26%
O=C(O)c1ccc(S(=O)(=O)N2CCOCC2)o1 | -0.58%
O=C(CSc1nncn1-c1cccnc1)N1CCOCC1 | 0.39%
COc1c(N2CCN(C(=S)Nc3ccccc3F)C(C)C2)c(F)cc2c(=O)c(C(=O)O)cn(C3CC3)c12 (configuration not stated) | 0.37%
Cc1cccc(NC(=O)N2CCCCCC2)c1C | 0.19%
O=C(Nc1cc(Cl)ccc1N1CCOCC1)c1ccc(N2CCCC2=O)cc1 | 1.09%
